The whole screen tested about 310,000 compounds, of which about 14,000 (4.5%) showed an effect of 50% or more. Effects have a minus sign here. The sample holds strong results, similar compounds and a random draw of the others, so the mix is not that of the screen.
These compounds were tested against human ether-à-go-go-related gene (hERG) potassium channel (human, UniProt Q12809) (assay: primary screen, population patch clamp on CHO cells stably expressing hERG; higher = less effect of the substance).
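Further: peak tail current of the secondary pulse compared with the same well before compound.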

Sequence of human ether-à-go-go-related gene (hERG) potassium channel (Q12809 whole entry, looked up): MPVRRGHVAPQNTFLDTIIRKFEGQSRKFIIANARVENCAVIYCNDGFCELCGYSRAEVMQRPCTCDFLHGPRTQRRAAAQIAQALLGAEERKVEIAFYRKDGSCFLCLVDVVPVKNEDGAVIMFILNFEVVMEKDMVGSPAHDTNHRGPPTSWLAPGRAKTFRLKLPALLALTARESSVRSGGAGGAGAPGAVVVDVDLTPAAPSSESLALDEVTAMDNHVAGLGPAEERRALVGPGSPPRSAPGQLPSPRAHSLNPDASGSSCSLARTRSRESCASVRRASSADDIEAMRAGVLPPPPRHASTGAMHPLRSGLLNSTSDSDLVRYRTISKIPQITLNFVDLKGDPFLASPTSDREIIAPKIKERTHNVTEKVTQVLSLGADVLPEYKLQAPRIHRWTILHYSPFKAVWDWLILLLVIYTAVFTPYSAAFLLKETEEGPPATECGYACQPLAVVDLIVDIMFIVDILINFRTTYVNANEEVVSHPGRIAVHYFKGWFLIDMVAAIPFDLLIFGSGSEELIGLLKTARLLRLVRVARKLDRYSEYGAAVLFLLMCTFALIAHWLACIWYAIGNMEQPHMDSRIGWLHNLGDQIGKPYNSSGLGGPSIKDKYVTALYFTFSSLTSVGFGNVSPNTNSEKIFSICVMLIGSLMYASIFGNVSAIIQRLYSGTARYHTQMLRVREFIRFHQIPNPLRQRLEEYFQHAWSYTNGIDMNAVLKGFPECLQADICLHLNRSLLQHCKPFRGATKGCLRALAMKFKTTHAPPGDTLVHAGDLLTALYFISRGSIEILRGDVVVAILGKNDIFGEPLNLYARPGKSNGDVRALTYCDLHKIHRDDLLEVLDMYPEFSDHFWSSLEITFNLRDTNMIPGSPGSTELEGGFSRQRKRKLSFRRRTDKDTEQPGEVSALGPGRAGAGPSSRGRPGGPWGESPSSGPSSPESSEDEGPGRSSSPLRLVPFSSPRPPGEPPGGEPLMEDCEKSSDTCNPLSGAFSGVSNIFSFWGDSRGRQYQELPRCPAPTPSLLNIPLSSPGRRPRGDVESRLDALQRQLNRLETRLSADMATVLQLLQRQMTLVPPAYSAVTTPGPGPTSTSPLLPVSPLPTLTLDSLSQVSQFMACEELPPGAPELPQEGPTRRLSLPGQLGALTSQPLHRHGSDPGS

Compound	hERG current change (%, negative = inhibition) at 10uM [%]
O=C(NN1CC(C(=O)OCc2ccc(Br)cc2)CC1=O)c1ccccc1 (stereo not shown)	-21.2
N#C/C(=C\N1CCN(Cc2ccc3c(c2)OCO3)CC1)c1nc2ccccc2s1	-52.8
O=[N+]([O-])c1cc(C(F)(F)F)ccc1N1CCC(O)CC1	0.342
Cc1ccccc1N(CC(=O)NCC1CCCO1)C(=O)C1(C)CC(=O)N=C2C=CC=CN21 (stereo not shown)	-1.4
O=C(O)c1cc(C2CC2)nn1-c1ccccc1	17.5
CC(C)Oc1cccc(C(=O)C2CCCN(C3CCOCC3)C2)c1 (stereo not shown)	-10.5
O=C(NCCCn1ccnc1)c1ccc(N2CCCCC2)c([N+](=O)[O-])c1	-71.7
COc1ccc(CN2CCCC(CO)(Cc3ccc(F)cc3F)C2)cc1 (stereo not shown)	6.12
COC(=O)[C@H](Cc1ccccc1)NC(=O)N1CCCCCC1	13.5
CCN1C(=O)/C(=C\c2cccs2)C(C(=O)OC)=C1C	5.41
O=C(Nc1ccc(N2CCOCC2)c(Cl)c1)c1ccc2c(c1)OCCO2	-0.379
O=C(Nc1c2c(nn1-c1ccc(F)cc1)CS(=O)C2)C12CC3CC(CC(C3)C1)C2 (stereo not shown)	16.7
COc1ccc2c(C)c(CC(=O)N3C[C@H]4C[C@@H](C3)c3cccc(=O)n3C4)c(=O)oc2c1C	-3.48
COc1cccc(/C=N/Nc2ncc(C(F)(F)F)cc2Cl)c1O	36.1
O=C(Nc1nc(-c2ccccn2)cs1)c1cccc(-n2cnnn2)c1	-5.61
O=C(O)c1cccc2c1/C(=N/Nc1ccc([N+](=O)[O-])cc1[N+](=O)[O-])c1ccccc1-2	19.7
O=C(Nc1ccc(N2CCN(C(=O)c3ccco3)CC2)c(Cl)c1)c1cc2ccccc2o1	-67.9
COc1ccc(-n2c(C)n[nH]c2=O)cc1OC	10.7
COc1cccc(/C=C2\SC(=S)N(CC(=O)N(C)C3CCS(=O)(=O)C3)C2=O)c1 (stereo not shown)	1.18
CC(CCc1ccc(O)cc1)NCc1ccc(Br)cc1 (stereo not shown)	-76.2
NC(=O)CCN(C1CCCCC1)S(=O)(=O)c1cccc2nsnc12	10.5
NC(=O)CSc1nccn1Cc1ccccc1	7.57
COc1cc(-c2nc3ccccn3c2/N=C/c2cccc(F)c2)ccc1O	4.38
O=C(C1CCCN(S(=O)(=O)c2cccc3nsnc23)C1)N1CCN(c2ccccn2)CC1 (stereo not shown)	-50.2
CNC(=O)c1cn(-c2ccc(Cl)cc2)c(=O)c2ccccc12	-9.43
COc1ccc(S(=O)(=O)N(Cc2ccccc2)c2ccccc2C(=O)N2CCOCC2)cc1	-8.54

Compound	hERG current change (%, negative = inhibition) at 10uM [%]
Cc1cccc(C)c1NC(=O)C1(N(Cc2ccco2)C(=O)CC2NC(=O)NC2=O)CCCCC1 (stereo not shown)	7.25
COc1cc(CNCc2ccc(SC)cc2)cc(OC)c1	-14.9
CN(C)CCNC(=O)/C(=C/c1ccc(-c2cccc(Cl)c2)o1)NC(=O)c1ccccc1	-72
CC(=O)O.CC(=O)Oc1ccc2c(c1)OC(c1ccccc1)CC21CC(C)(C)NC(=O)N1 (stereo not shown)	3.82
C=CCC1C=CCC(CC=C)N1C(=O)c1ccccc1[N+](=O)[O-] (stereo not shown)	-3.17
CCOc1cc(C2C(C(=O)OC)=CN(C3CCCC3)C=C2C(=O)OC)cc(Br)c1O	-1.51
Cc1c(CCOC(=O)c2cc([N+](=O)[O-])cc([N+](=O)[O-])c2)sc[n+]1CCCCS(=O)(=O)[O-]	23.4
O=C(NCCS(=O)(=O)N1CCN(c2ccccc2)CC1)c1ccco1	-14.5
COc1ccc(C(=O)C2CCCN(Cc3ccon3)C2)cc1OC (stereo not shown)	11.2
COCC1CCCN(Cc2cn[nH]c2-c2cc3ccccc3o2)C1 (stereo not shown)	-47.5
CC(=O)Nc1cccc(NC(=O)COc2ccc3c(c2)OCO3)c1	4.48
COc1ccc(NC(C)=O)cc1S(=O)(=O)N1CCN(Cc2cccs2)CC1	-3.53
COc1cccc(NC(=O)c2ccc(CN3CCN(c4ccccc4)CC3)cc2)c1	-48.8
COc1cc(NC(=O)c2ccccc2)c(OC)cc1NC(=O)CN1C(=O)NC2(CCCCC2)C1=O	-70.3
OCCC1CN(C2CSCCSC2)CCN1Cc1ccccc1 (stereo not shown)	11.9
O=C(OCC(=O)N1CCN(C(=O)c2ccco2)CC1)c1ccccc1C(=O)c1ccc(Cl)cc1	-64.8
Cc1ccc(S(=O)(=O)Nc2ccc3[nH]ccc3c2)cc1	-9.71
COc1ccc(OC)c(S(=O)(=O)N2CCN(c3ccccn3)CC2)c1	-12.5
CCn1c2ccccc2c2cc(/C=N/n3cnnc3)ccc21	-13.4
Cc1ccccc1C(=O)OC1OC(=O)C(Cl)=C1N1CCOCC1 (stereo not shown)	-20.1
O=C(COc1ncnc2cc([N+](=O)[O-])ccc12)NC1CCCCC1	-2.76
O=C(O)CC/C(=N\NC(=O)CNC(=O)c1ccc(F)cc1)c1ccccc1	9.42
Cc1cc(C)n(-c2nc(C)nc(NCc3ccccc3)n2)n1	-86.9
O=C(Nc1ccc(Cl)cc1)c1cc(S(=O)(=O)N2CCOCC2)cs1	-51.2
COc1c(C)cc(C(=O)C2CCCN(Cc3cnc(C)s3)C2)cc1C (stereo not shown)	-7.68
COc1cc(O)sc1C=Nc1ccc(Cl)cc1	4.72

— paper PMC4336329 (PLoS ONE, 2015)
